Giardia killer = Small Molecules that selectively kill Giardia lamblia: qHTS; Giardia lamblia trophozoite viability; 340,000 tested, 0.15% active; activity change, % at 7.66 µM, hits read low; in the data active = activity change below about -80%; inconclusive = between about -30% and that limit;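 also: parasites exposed to compound for two days anaerobically before the ATP read; % is scaled to controls: 0 for no effect and ±100 for the full control effect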
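Viability, read as ATP luminescence: trophozoites at 100 cells/well, compound added, 48 hrs anaerobic at 37 deg C, then 15-30 min room-temperature development before reading.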
SW480 rereplic = A quantitative high throughput screen for small molecules that induce DNA re-replication in SW480 colon adenocarcinoma cells | SW480 DNA re-replication, Hoechst DNA content imaging, 48 h | Potency, µM (series often up to 46.1 µM), for the others: at the top dose re-replication activation, usual class: activators | 340,000 tested, 1.8% active; also: potency is read from the fitted curve at half-maximal effect; % of control where 0% means no effect; nearly all actives have a fitted effect of over 55% in size
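Readout is total intensity of Hoechst-stained nuclei, excited at 405 nm and collected at 500-530 nm. Compound treatment lasted 48 hr at 37 C in 5% CO2 before staining.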
BCR signal inh = qHTS Assay to Find Inhibitors of Chronic Active B-Cell Receptor Signaling; 340,000 tested, 0.05% active; ABC-DLBCL IkBa-CBG/CBR reporter, luminescence ratio, 4 h; Potency, µM (series often up to 46.1 µM), for the others: at the highest dose activity change, negative = inhibition, most hits filed as inhibitors; AID 493014, 2011; active = well fitted inhibition curve with a large enough effect in the signal ratio, with a control signal flat, not every such curve was filed as active; inconclusive = small, poorly fitted or top-dose-only effect, or effect the other way, or a change in a side signal; the % refers to the signal ratio;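 also: potency is read from the fitted curve at half-maximal effect; plate controls were basal doxycycline-induced cells for no effect and cells given 10 µM MG132 for full effect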
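Doxycycline induced both beetle luciferases in TMD8 lymphoma cells; IKK-driven degradation limits the IkappaBalpha-fused green signal, while red luminescence normalises for cell number and nonspecific effects. Compounds tested up to 46 uM, 4 hrs.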
Gal4-VP16 FLuc = VP16 counterscreen qHTS for inhibitors of ROR gamma transcriptional activity; Drosophila S2 Gal4-VP16 UAS-luciferase, luminescence, 20 h; Potency, µM (top dose mostly 53.6 µM), without a hit: top-dose activity, negative = inhibition, usual class: inhibitors; 310,000 tested, 3.5% active; AID 2546, 2010;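 also: Gal4-VP16 expression switched on by copper sulfate through the metallothionein promoter; potency is read from the fitted curve at half-maximal effect; % is scaled to controls: 0 for no effect and ±100 for the full control effect; nearly all actives have a fitted effect of over 50% in size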
MCF10A rereplic = A quantitative high throughput screen for small molecules that induce DNA re-replication in MCF 10a normal breast cells; MCF 10A DNA re-replication, Hoechst nuclear intensity, 48 h; Potency, µM (top dose mostly 46.1 µM), for the others: top-dose activity, positive = re-replication, usual class: activators; 350,000 tested, 2.9% active; also: potency is read from the fitted curve at half-maximal effect; % of control where 0% means no effect; nearly all actives have a fitted effect of over 50% in size
RORg inh = qHTS for inhibitors of ROR gamma transcriptional activity; AID 2551, 2010; Nuclear receptor ROR-gamma (Mus musculus), P51450; Potency, µM (titrated, usually from 53.6 µM), inactives show top-dose activity change, negative = inhibition, most hits filed as inhibitors; 310,000 tested, 5.4% active; Drosophila S2 Gal4-RORgamma UAS-luciferase reporter, 20 h; also: potency is read from the fitted curve at half-maximal effect; % is scaled to controls: 0 for no effect and ±100 for the full control effect; nearly all actives have a fitted effect of over 60% in size
Target sequence (P51450 whole entry, looked up, the tested form may be a part): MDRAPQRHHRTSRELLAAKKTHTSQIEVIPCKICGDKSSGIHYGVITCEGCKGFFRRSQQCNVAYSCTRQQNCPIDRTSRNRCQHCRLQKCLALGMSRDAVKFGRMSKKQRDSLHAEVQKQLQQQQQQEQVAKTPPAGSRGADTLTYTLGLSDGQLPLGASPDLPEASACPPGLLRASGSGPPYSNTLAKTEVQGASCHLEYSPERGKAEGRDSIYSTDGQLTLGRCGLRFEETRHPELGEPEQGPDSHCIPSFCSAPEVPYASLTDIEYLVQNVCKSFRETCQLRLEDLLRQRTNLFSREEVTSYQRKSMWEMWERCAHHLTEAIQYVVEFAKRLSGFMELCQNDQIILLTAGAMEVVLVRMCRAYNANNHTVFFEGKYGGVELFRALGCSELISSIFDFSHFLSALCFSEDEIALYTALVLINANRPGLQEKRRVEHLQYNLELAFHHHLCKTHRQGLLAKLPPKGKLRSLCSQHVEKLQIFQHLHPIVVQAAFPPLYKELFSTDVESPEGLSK
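A Gal4/UAS one-hybrid system in insect cells: metallothionein-promoter Gal4–ROR gamma fusion plus Photinus luciferase reporter. Copper sulfate 700 uM final, 20 hr ambient incubation, luminescent detection after 10 min with reagent.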
Active calls of the source: *; ? = inconclusive; . = not tested or not shown; [ ] = remark or other dose. This is a sample that favours compounds with a hit; in the whole collection about 8.3% have one here. Unless noted, calls follow the shape of the dose curve; as a rule, active = well fitted curve in the direction sought with a large enough effect; inconclusive = small, poorly fitted or top-dose-only effect, or another doubt; inactive = no such curve, though single readings can be large; an effect the other way counts as inactive or inconclusive.

SMILES	Giardia killer	SW480 rereplic	BCR signal inh	Gal4-VP16 FLuc	MCF10A rereplic	RORg inh
O=C(c1cc(C(=O)NCCc2ccccc2)c(=O)n(CCc2ccccc2)c1)c1cc(Cl)ccc1O	-10	8%	15%	14µM*	12%	?
CCCCCc1ccc(OCCOCCn2c[n+](C)c3ccccc32)c(CCCCC)c1	5	?	?	16µM*	?	?
O=C(N/N=C/c1ccc(O)cc1O)C(=O)N/N=C/c1ccc(O)cc1O	-9	12µM*	?	3%	7%	-22%
CCOC(=O)c1cccc(NS(=O)(=O)c2c(C)[nH]c(=O)[nH]c2=O)c1	-5	-16%	-1%	1%	3%	10%
CC(C)=CCCC(C)CCO (centres undefined)	17	-12%	2%	-9%	13%	0%
CCOc1cccc(-c2c(C(=O)N/N=C/c3c(F)cccc3Cl)nnn2-c2nonc2N)c1	1	9%	?	-4%	9%	-2%
COC(=O)c1ccc(NC(=S)Nc2ccc3ccccc3c2)cc1	14	?	?	?	?	13µM*
CC1CN(c2cnn(C(C)C)c(=O)c2Cl)CC(C)O1 (centres undefined)	10	-15%	6%	6%	0%	12%
COc1ccc(-c2ccc(-c3cc(=O)oc4cc(OC)c(OC)c(OC)c34)cc2)cc1F	0	-16%	?	12%	?	22%
COc1cc(-c2noc(CCCC(=O)Nc3ccc(C(N)=O)cc3)n2)cc(OC)c1OC	-25	-11%	?	?	0%	15%
CCc1nnc(NC(=O)Cc2ccc(S(=O)(=O)N3CCCCC3)cc2)s1	11	-14%	-5%	.	?	.
O=C(NN1CCOCC1)c1cc(-c2cccs2)nc2ccccc12	-11	0%	9%	-16%	2%	0%
CCc1ccn2cc(-c3ccc4c(c3)OCO4)nc2c1	?	-2%	?	4.5µM*	5%	1.1µM*
CCN(CC)c1ccc(-c2nnc(SCC(=O)Nc3ccccc3C#N)n2-c2ccccc2)cc1	-23	10%	0%	-25%	27%	18µM*
O=C(NC1(C(F)(F)F)OCCO1)c1ccc(F)cc1	21	-40%	0%	-17%	25%	8%
CCOC(=O)/C(C#N)=C\c1cccnc1	-19	-1%	4%	-3%	22%	-18%
CC(=O)c1cccc(NC(=O)CCn2c(=S)oc3ccccc32)c1	-16	15%	1%	-2%	4%	-3%
S=c1[nH]nc(-c2ccco2)n1-c1ccc(Cl)cc1	2	-2%	-1%	-29%	-2%	8.9µM*
Cc1ccc(NC(=O)c2ccc3ncsc3c2)cc1S(=O)(=O)N(C)C	.	.	?	7.1µM*	.	7.9µM*
COC(=O)c1ccc(Cn2ccc(=O)[nH]c2=O)cc1	-20	-8%	.	.	1%	.
CN1CCN(C2=Cc3cc(Cl)ccc3Sc3cc(F)ccc32)CC1	7	?	?	0%	13µM*	-11%
N#CCCn1nc(-c2ccccc2)cc1Nc1ccccc1NC(=O)c1cccs1	1	3%	?	-12%	5%	?
CCn1nc(NC(=O)c2cccs2)c2cc3ccccc3nc21	-10	15µM*	?	0%	18µM*	26%
CC(=O)SC1CC(=O)N(c2ccc(C(C)(C)C)cc2)C1=O (centres undefined)	-2	?	-24%	?	0%	7.1µM*
CCNC(=S)N1CCN(c2ccccc2OCC)CC1	15	-7%	-9%	-7%	5%	-7%
SMILES	Giardia killer	SW480 rereplic	BCR signal inh	Gal4-VP16 FLuc	MCF10A rereplic	RORg inh
Cc1ccc(N2C(=O)Nc3ccccc3S2(=O)=O)cc1Cl	14	-1%	0%	-4%	-14%	42%
CCn1c(CSc2nc3ccccc3s2)n[nH]c1=S	13	?	-8%	10µM*	24%	2.5µM*
O=C(Nc1ccc(Cl)cc1)[C@@H]1[C@@H]2C(=O)N(c3ccc4ccccc4c3)C(=O)[C@@H]2[C@H]2C=CC=NN21	-5	27%	?	5%	4%	-15%
CSc1cccc(NC(=S)N(Cc2ccc(C)cc2)Cc2cccnc2)c1	19	15%	?	?	-1%	5µM*
C/C(=N\N1C(=O)c2ccccc2NC1c1ccco1)c1ccccc1O (centres undefined)	0	?	?	2.2µM*	4.1µM*	0.35µM*
CC(NC(=S)NCCc1ccccc1)C(c1cccs1)N1CCN(Cc2ccccc2)CC1 (centres undefined)	-14	21µM*	?	?	?	5µM*

Screening data (PubChem BioAssay)
